# In the supplement of paper PMC6805474:
# Assays:
# [1] = system: Schistosoma mansoni schistosomula (LE); assay: XTT viability relative to DMSO control; higher = more viable (less active); details: 72 h; 10 µM
# Procedure: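 XTT/PMS was then added for a further 24 h (72 h total) and A450 was read. % viability = (sample - heat-killed control)/(DMSO control - heat-killed control) x 100, from duplicate wells in two independent experiments.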
# [2] = system: Schistosoma mansoni schistosomula (NMRI); assay: phenotypic severity score (0-4); higher = more antischistosomal effect, active = 2 or more; details: 10 µM
# [3] = system: Schistosoma mansoni schistosomula (Liberian); assay: drug effect (1 - score/DMSO control score) (fraction); higher = more antischistosomal effect, active = 0.5 or more; extreme values may be limits of the assay; details: 10 µM
# Procedure, shortened: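 Schistosomula of the Liberian strain of Schistosoma mansoni were mechanically transformed from cercariae, pre-incubated for at least 12 h, and placed at 50 per well in flat-bottom 96-well plates with Medium 199 containing 5% FCS. Compounds were tested in duplicate at 10 µM at 37 °C and 5% CO2, alongside wells holding 0.1% DMSO. Parasites were scored visually at 10× after 24, 48 and 72 h on a quarter-point scale running from 3 (normal) to 0 (dead). Drug effect came from the mean test-well score relative to the mean DMSO-well score, with negative values set to zero and plates accepted only when the DMSO wells averaged at least 2.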
# 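For phenotypic severity score (0-4) in this document: visual microscopic scoring of shape, motility and density changes versus 0.5% DMSO solvent controls, one point per descriptor, degeneracy or death scored 4, mean of duplicate wells.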
SMILES,XTT viability [1] [%],phenotypic severity score ([2]; 24 h),phenotypic severity score ([2]; 48 h),phenotypic severity score ([2]; 72 h),drug effect ([3]; 24 h),drug effect ([3]; 48 h),drug effect ([3]; 72 h)
Cc1ccc(NC(=O)c2nc[nH]c2C(=O)Nc2nc3ccccc3[nH]2)c(C)c1,50.8,3 (active),4 (active),4 (active),0.273 (inactive),0.4 (inactive),0.278 (inactive)
COc1ccccc1C(C)NCC(=O)Nc1cc(C(F)(F)F)ccc1Cl (centres undefined),67.7,0 (inactive),0 (inactive),0 (inactive),0.15 (inactive),0.135 (inactive),0.278 (inactive)
N#Cc1ccc(-c2cnc(N)c(-c3ccc(C(N)=O)cc3)n2)cc1,113,2 (active),2 (active),4 (active),0.027 (inactive),0.333 (inactive),0.5 (active)
COc1cccc(CC(=O)N2CCC(n3c(C)nc4ccc(F)cc43)CC2)c1,116,1 (inactive),1 (inactive),1 (inactive),0.1 (inactive),0.405 (inactive),0.394 (inactive)
OCCc1ccc(Nc2nccc(-c3nnc4ccccn34)n2)cc1,109,0 (inactive),1 (inactive),4 (active),0.2 (inactive),0.556 (active),0.562 (active)
COc1ccccc1OCCCCn1c(C2CC2)nc2ccccc21,76,0 (inactive),0 (inactive),0 (inactive),0.136 (inactive),0.2 (inactive),0.182 (inactive)
CCc1ccc(C(NCc2nc(N)nc(N(C)C)n2)C(C)C)cc1 (centres undefined),99.2,0 (inactive),0 (inactive),0 (inactive),< 0 (inactive),< 0 (inactive),0.111 (inactive)
c1ccc(Oc2ccc(-c3cc(CN4CCOCC4)[nH]n3)cc2)cc1,85.9,0 (inactive),0 (inactive),0 (inactive),0.0455 (inactive),0.05 (inactive),0.158 (inactive)
Cc1cc(Nc2ccncc2)n2nc(C)c(-c3ccccc3Cl)c2n1,64.9,0 (inactive),0 (inactive),0 (inactive),0.1 (inactive),0.135 (inactive),0.167 (inactive)
COc1ccc(-c2nc(-c3cccc(NC(=O)Cc4ccc(F)cc4)c3)no2)cc1OC,137,0 (inactive),0 (inactive),1 (inactive),0.182 (inactive),0.2 (inactive),0.182 (inactive)
CN1CCC(NCc2cccc(-c3ccc(S(=O)(=O)NCc4ccccc4)cc3)c2)CC1,19.2,0 (inactive),2 (active),4 (active),0.6 (active),0.784 (active),0.939 (active)
CCCCc1ccc(NC(=O)Nc2ccc(O[C@H]3CCCC[C@@H]3N(C)c3ccccc3)c(F)c2)cc1,33.7,0 (inactive),0 (inactive),0 (inactive),0.111 (inactive),0.312 (inactive),0.875 (active)
Cc1cc(Nc2ccc(C(F)(F)F)cc2)n2ccnc2n1,71.7,0 (inactive),0 (inactive),0 (inactive),0.0909 (inactive),0.15 (inactive),0.158 (inactive)
O=C(N[C@H](Cc1ccccc1)C(=O)Nc1ccccc1N1CCOCC1)c1cccs1,129,0 (inactive),0 (inactive),0 (inactive),0.2 (inactive),0.167 (inactive),0.188 (inactive)
O=C(NC1CCCCC1)N1CCN(Cc2ccc3c(c2)OCO3)CC1,88.6,0 (inactive),0 (inactive),0 (inactive),0.0455 (inactive),0.2 (inactive),0.127 (inactive)
Cc1cc2ccccc2n1CC(=O)N1CC(C(=O)N2CCCCC2)Oc2ccccc21 (centres undefined),71.5,0 (inactive),1 (inactive),0 (inactive),0.05 (inactive),0.027 (inactive),0.111 (inactive)
OCc1ccc(-c2cncc(Nc3cccc(Cl)c3)c2)cc1,99.5,0 (inactive),0 (inactive),0 (inactive),0.1 (inactive),0.0811 (inactive),0.152 (inactive)
Cn1ccnc1CNCCS(=O)(=O)c1cccc(Nc2ccc(-c3cccc(F)c3)cn2)c1,114,0 (inactive),0 (inactive),0 (inactive),0.1 (inactive),0.0556 (inactive),0.125 (inactive)
Cc1nc(-c2ccccn2)nc(N(C)CCc2ccccc2)c1Cl,20.7,1 (inactive),4 (active),4 (active),< 0 (inactive),0.189 (inactive),0.697 (active)
NS(=O)(=O)c1cccc(-c2ccc3ncc(N4CCOCC4)nc3c2)c1,116,0 (inactive),0 (inactive),0 (inactive),0.15 (inactive),0.189 (inactive),0.455 (inactive)
FC(F)(F)c1cnc(Sc2nnc(-c3ccncc3)o2)c(Cl)c1,74,0 (inactive),1 (inactive),2 (active),0.459 (inactive),0.778 (active),0.938 (active)

SMILES,XTT viability [1] [%],phenotypic severity score ([2]; 24 h),phenotypic severity score ([2]; 48 h),phenotypic severity score ([2]; 72 h),drug effect ([3]; 24 h),drug effect ([3]; 48 h),drug effect ([3]; 72 h)
Cc1cc(OCC(=O)Nc2ccc(C(C)C)cc2)n(C)c(=O)c1C#N,82.3,0 (inactive),0 (inactive),0 (inactive),0.1 (inactive),0.0556 (inactive),< 0 (inactive)
Cc1[nH]c2ccccc2c1C(c1cccs1)N1CCN(C)CC1 (centres undefined),6.43,3 (active),4 (active),4 (active),1 (active),1 (active),1 (active)
O=C(COc1cccc(F)c1)Nc1nc(-c2ccccn2)cs1,68.1,0 (inactive),0 (inactive),0 (inactive),0.0909 (inactive),0.1 (inactive),0.127 (inactive)
CC(C)(C)OC(=O)N1CCN(c2nccc(-c3ccc(-c4ccc(Cl)cc4)s3)n2)CC1,93.7,0 (inactive),0 (inactive),0 (inactive),0.182 (inactive),0.15 (inactive),0.182 (inactive)
COc1cc(CN2CCC3(C=Cc4ccccc43)CC2)cc2c1OCO2,73.9,1 (inactive),1 (inactive),0 (inactive),0.1 (inactive),0.135 (inactive),0.273 (inactive)
CC(=O)N(CCN(C(=O)c1ccc(F)cc1)c1ccccc1)c1ccccc1,117,1 (inactive),0 (inactive),0 (inactive),0.1 (inactive),0.027 (inactive),0.0909 (inactive)
Cc1ccc2cc(C3NC(=O)c4ccccc4N3)c(Cl)nc2c1 (centres undefined),99,0 (inactive),0 (inactive),1 (inactive),0.05 (inactive),0.0811 (inactive),0.111 (inactive)
Cc1nc2ccccn2c1C(=O)NCc1ccc(Cl)cc1,81,0 (inactive),0 (inactive),0 (inactive),0.1 (inactive),0.189 (inactive),0.333 (inactive)
O=C(CCC1CCCCC1)Nc1cccc(-c2nnc(-c3ccco3)o2)c1,145,2 (active),4 (active),4 (active),0.182 (inactive),0.2 (inactive),0.167 (inactive)
O=C(c1ccco1)N(CCCn1ccnc1)c1nc2c(Cl)cccc2s1,46.4,0 (inactive),0 (inactive),0 (inactive),0.0909 (inactive),0.4 (inactive),0.4 (inactive)
Cc1nn2c(=O)c3c([nH]c2c1-c1ccc(Cl)cc1)CCCC3,101,0 (inactive),0 (inactive),0 (inactive),0.136 (inactive),0.2 (inactive),0.127 (inactive)
O=C(Nc1ccnc(-c2cccnc2)n1)c1cc(C(F)(F)F)cc(C(F)(F)F)c1,91,0 (inactive),0 (inactive),0 (inactive),0.1 (inactive),0.0811 (inactive),0.111 (inactive)
Cc1ccc(-c2cc(C(=O)Nc3cccnc3)c3cc(Br)ccc3n2)cc1,146,2 (active),1 (inactive),0 (inactive),0.5 (active),0.667 (active),1 (active)
Cc1cc(NCCc2ccccc2)nc(NC(=N)Nc2ccc(Cl)cc2)n1,8.5,4 (active),4 (active),4 (active),1 (active),1 (active),1 (active)
CC(C)(C)n1nc(Cc2ccc(F)c(Cl)c2)c2c(N)ncnc21,98.7,0 (inactive),0 (inactive),0 (inactive),0.0811 (inactive),0.167 (inactive),0.188 (inactive)
CCn1ncc2c(NC3CCOCC3)c(CNC(=O)c3ccnn3C)c(C)nc21,92.5,0 (inactive),0 (inactive),0 (inactive),0.05 (inactive),0.0811 (inactive),0.0303 (inactive)
COc1cncc(-c2cncc(N3CCN(c4ccncc4)CC3)n2)c1,103,1 (inactive),0 (inactive),0 (inactive),0.351 (inactive),0.389 (inactive),0.688 (active)
CCCCc1ccc(C(=O)Nc2nccc3ccccc23)nc1,94.2,1 (inactive),0 (inactive),1 (inactive),0.1 (inactive),0.167 (inactive),0.188 (inactive)
COc1ccc2nc(C)cc(OCC(=O)NCc3ccccc3)c2c1,74.7,0 (inactive),0 (inactive),0 (inactive),0.0526 (inactive),0.0556 (inactive),< 0 (inactive)
FC(F)(F)c1cc(NCCc2ccccc2)nc(-c2ccccn2)n1,58.7,1 (inactive),2 (active),4 (active),0.05 (inactive),0.514 (active),0.394 (inactive)
Cc1ccc2c(c1C)NC(=O)C21NN=C(c2ccccc2)S1 (centres undefined),125,2 (active),0 (inactive),0 (inactive),< 0 (inactive),0.135 (inactive),0.222 (inactive)
